Measured values reported in PubChem BioAssay (NCI).
About 83,000 compounds went through this panel and 20% of them were active in at least one assay; those are over-represented in the sample as a whole.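 Values shown are percent growth following 48 h exposure of cells in 96-well plates to a single concentration of compound; below 10 was considered active.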 Calls of active or inactive are those of the source.

Test system: HL-60(TB) leukemia
Assay: NCI-60 one-dose screen, 48 h (100 = growth as untreated, 0 = no growth, -100 = all killed)
Conditions: 10 µM unless noted

SMILES	growth
FC(F)(F)c1cc(CNc2nc(Cl)ncc2Br)cc(C(F)(F)F)c1	85.2% (inactive)
C/C(=N\Nc1ccc2ccccc2n1)c1ccccn1	-39% (active)
O=[N+]([O-])c1cc2c(cc1Br)C1C(C3C2C(Cl)(Cl)C(Cl)=C(Cl)C3(Cl)Cl)C(Cl)(Cl)C(Cl)=C(Cl)C1(Cl)Cl (stereo not given)	110% (inactive)
COc1cc(Cl)cc(-c2nn(-c3cccc(NC(=O)Nc4cccc(C(F)(F)F)c4)c3)cc2-c2ccncc2)c1	-7.89% (active)
CC(=O)C1Cc2ccccc2C1=O (stereo not given)	97.4% (inactive)
COc1ccc(-c2n[nH]nc2-c2cc(OC)c3c(c2)OCO3)cc1	-38.2% (active)
O=S(=O)(Nc1ccc2ccccc2c1)c1ccc(-c2cnc(C3CC3)o2)cc1	-28% (active)
CC/C=C\C/C=C\C[C@H]1C/C=C2/C(=O)C=C[C@H]2C/C=C\CCC(=O)O1	-5.31% (active)
COCCCN=C(N)c1ccc(NC(=O)c2ccc(C(=O)Nc3ccc(C(N)=NCCCOC)cc3)cc2)cc1	71.3% (inactive)
Nc1c(C(=O)c2ccc(Cl)cc2)sc(Nc2ccccc2)c1-c1nc2ccccc2s1	69.6% (inactive)
O=c1[nH]c(CN2CCN(c3ccccc3)CC2)nc2c(Br)cc(Br)cc12	99.2% (inactive)
CCOC(=O)c1c(C)n2c(=O)cc(C)c3c(OC(C)=O)c(OC(C)=O)cc1c32	0.923% (active)
CC(O)CCNC(c1ccccc1)C(O)c1ccccc1 (stereo not given)	102% (inactive)
CCCCN(CCCC)Cc1c(C)[nH]c2cc(OC)ccc2c1=O	94.1% (inactive)
Cn1ncc2c(Sc3ccc(Cl)cc3)ncnc21	81.4% (inactive)
FCc1ncc(-c2ccc(C(F)(F)F)cc2)c(NC2CCCCCC2)n1	-25.6% [100 µM] (active)
CC1=C([Se]CC(OC(=O)[C@@H](CSSC(C)(C)C)NC(=O)C(C)(C)C)C(=O)NCCCCCC(=O)OCc2ccccc2)C(=O)c2ccccc2C1=O (stereo not given in full)	-24.4% (active)
O=C(/C=C/c1ccc(C(F)(F)F)cc1)c1ccc(Nc2nc(NCCO)nc(NCCO)n2)cc1	88.5% (inactive)
Clc1ccc(Nc2ncc(Cc3cccc(Cl)c3Cl)s2)cc1	100% (inactive)
CNC(=O)c1ccccc1Nc1nc(Nc2cc(OC)c(OC)c(OC)c2)ncc1Br	19% (inactive)

SMILES	growth
O=c1c2c3c(sc2nc(N/N=C/c2cn(-c4ccccc4)nc2-c2ccc(Cl)cc2)n1Cc1ccccc1)CCCC3	-32.4% (active)
CCCCCCC(C)(O)c1ccccc1 (stereo not given)	94.6% (inactive)
CN(C)CCOc1ccc(/C(=C(/CCCl)c2ccccc2)c2ccccc2)cc1	-33% (active)
Nc1nc(N)c2cc(S(=O)(=O)c3cccc(C(F)(F)F)c3)ccc2n1	30.9% (inactive)
COc1cc(C(=O)c2cnc(-c3c[nH]c4cccc(C)c34)[nH]2)cc(OC)c1OC	-14.9% (active)
Cc1cc(F)ccc1S(=O)(=O)Nc1cc(-c2c(O)ccc3ccccc23)c(O)c2ccccc12	-10.8% (active)
Cc1cc(Cl)ccc1Nc1nc(C(F)(F)F)ccc1C(=O)N/N=C/c1ccccc1Cl	12.5% (inactive)
Cc1[nH]c(C(=O)Nc2ccc(C(N)=O)cc2NC(C)C)c(Cl)c1Cl	99.7% (inactive)
CC1=C(C)C(=O)C(C(C)C2=C(C)C(=O)C(C)=C(C)C2=O)=C(C)C1=O	42.5% (inactive)
COc1ccc2c(c1)CCCC21C(=O)Nc2c(Cl)cccc21 (stereo not given)	33.9% (inactive)
CCNc1ccc(-c2nc3ccccc3n3cccc23)cc1	86% (inactive)
CC1(C)N=C(N)N=C(N)N1c1ccc(CCc2ccccc2)c(Cl)c1	2.09% (active)
NC(CS/C(Cl)=C/Cl)C(=O)O (stereo not given)	86.9% (inactive)
CN(C)c1ccc2oc(=O)c3ccccc3c2c1	143% (inactive)
COc1ccc(C(=O)NC(=O)Nc2ccc3c(c2)NC(=O)/C3=C\c2[nH]c(C)c(C(=O)O)c2C)cc1	95.2% (inactive)
O=C(Cc1csc2nc(-c3ccc(Cl)cc3)cn12)N/N=C/c1ccccc1O	-3.5% (active)
Cc1cc2nc(CC(=O)c3cccc([N+](=O)[O-])c3)c(=O)[nH]c2cc1C	93.5% (inactive)
COC(=O)[C@]12CC[C@@H](C)[C@H](C)[C@@H]1C1=CC[C@@H]3[C@@]4(C)C(C=O)=C[C@@](C)(COS(C)(=O)=O)C4[C@H](O)C[C@@]3(C)[C@]1(C)CC2 (stereo not given in full)	-34.4% (active)
NC(=S)N/N=C1\c2ccccc2-c2c(F)c(F)c(F)c(F)c21	44.4% (inactive)
CC(SC(C)C(=O)N/N=C/c1cccc(Cl)c1)C(=O)N/N=C\c1cccc(Cl)c1 (stereo not given)	82.8% (inactive)
